# Results taken from PubChem BioAssay.
# Activity calls are given as the source filed them.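 Rule for the calls, unless noted: active = visually confirmed hit in the image check and inhibition above 20%; inconclusive = visually confirmed hit but inhibition not above 20%; inactive = no visual hit in the image check.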
# Experiments:
# [1] = inhibitors of TNFa-induced NFkB p65 translocation, primary screen, imaging, HUVEC, MLSMR starter and 10KST1 sets (AID 438;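 active = inhibition above 20% together with a positive visual image hit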;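 note: compound added about 3h40 before a 20 min TNFalpha stimulation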;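 for inhibition: signal is the nuclear over cytoplasmic p65 intensity ratio per well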); settings: HUVEC TNFa-induced p65 nuclear translocation; cell count: measured here: nuclei count (cytotoxicity indicator), at 2.08 µM; inhibition: at 2 µM, stronger effect = higher value, 0% TNFa-plus-vehicle, 100% no-TNFa wells
# [2] = inhibitors of mutant huntingtin aggregation, primary screen, imaging, exon1htt(103Q)mCFP cells, high-content imaging (AID 483;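 active = visual image review flags a hit and inhibition of aggregation exceeds 20%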;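 note: compound exposure lasted 3 days before fixation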;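 for nuclei count: percent of the per-plate median nuclei count of sample wells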); settings: exon1htt(103Q)mCFP cell line, aggregate imaging, at 2 µM; inhibition of aggregation: stronger effect = higher value; nuclei count: measured here: cell count, toxicity
# [3] = inhibitors of E-selectin induction by TNFa, primary screen, imaging, HUVEC, immunofluorescence, MLSMR starter and 10KST1 sets (AID 487); settings: HUVEC TNFalpha-induced E-selectin immunofluorescence imaging, at 2 µM; inhibition: stronger effect = higher value; nuclei count: measured here: cell number, toxicity;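 for inhibition: signal is fraction of cell area covered by stained E-selectin grains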;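 for nuclei count: 100% = median nuclei count of all wells on the same plate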
# [4] = target: Voltage-gated potassium channel subunit beta-2 (Rattus norvegicus) (UniProt P62483); test: KvBeta enzyme negative modulators, primary screen, biochemical, NADPH fluorescence (AID 622;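 active = fluorescence slope higher than the sample average by over 3 SD, cut at about -0.22 in these data, passing the limit was not always enough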;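 note: slope of raw intensity against log time taken from 70 to 1610 s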); settings: recombinant KvBeta, 4-cyanobenzaldehyde reduction, at 10 µM, stronger effect = higher value
# Sequence of Voltage-gated potassium channel subunit beta-2 (Rattus norvegicus) (P62483 whole entry, looked up): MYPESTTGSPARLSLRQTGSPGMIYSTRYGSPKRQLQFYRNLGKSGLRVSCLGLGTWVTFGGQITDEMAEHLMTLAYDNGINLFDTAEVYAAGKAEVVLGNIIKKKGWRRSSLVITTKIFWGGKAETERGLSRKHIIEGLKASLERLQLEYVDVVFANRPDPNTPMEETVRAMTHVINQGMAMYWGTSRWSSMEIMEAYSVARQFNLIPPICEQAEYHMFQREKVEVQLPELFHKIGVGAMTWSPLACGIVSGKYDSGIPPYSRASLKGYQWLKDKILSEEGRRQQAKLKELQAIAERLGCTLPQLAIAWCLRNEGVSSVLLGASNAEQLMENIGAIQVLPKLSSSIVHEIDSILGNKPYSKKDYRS
# [5] = target: Voltage-gated potassium channel subunit beta-2 (Rattus norvegicus) (UniProt P62483); test: KvBeta positive modulators, primary screen, biochemical, NADPH fluorescence (AID 623;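 active = NADPH fluorescence slope more negative than the mean of all samples by about 3 SD, 99.7% confidence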;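 note: fluorescence intensity change per second fitted from 20 to 320 s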); settings: Recombinant KvBeta, NADPH fluorescence decrease slope, 10 min; at 10 µM; stronger effect = lower value
# [6] = target: Alpha-2C adrenergic receptor (Homo sapiens) (UniProt P18825); test: modulators of alpha2C/GIRK thallium flux, primary screen, cell-based, HEK293 alpha2C/GIRK1/2 (AID 624;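 active = fluorescence slope after compound addition differing from the mean of all screened samples at 99.7% confidence, in either direction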;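 note: slope of fluorescence ratio to pre-addition baseline per second over 15 to 24 s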); settings: thallium flux BTC fluorescence, at 10 µM, actives lie on both sides
# Sequence of Alpha-2C adrenergic receptor (Homo sapiens) (P18825 whole entry, looked up): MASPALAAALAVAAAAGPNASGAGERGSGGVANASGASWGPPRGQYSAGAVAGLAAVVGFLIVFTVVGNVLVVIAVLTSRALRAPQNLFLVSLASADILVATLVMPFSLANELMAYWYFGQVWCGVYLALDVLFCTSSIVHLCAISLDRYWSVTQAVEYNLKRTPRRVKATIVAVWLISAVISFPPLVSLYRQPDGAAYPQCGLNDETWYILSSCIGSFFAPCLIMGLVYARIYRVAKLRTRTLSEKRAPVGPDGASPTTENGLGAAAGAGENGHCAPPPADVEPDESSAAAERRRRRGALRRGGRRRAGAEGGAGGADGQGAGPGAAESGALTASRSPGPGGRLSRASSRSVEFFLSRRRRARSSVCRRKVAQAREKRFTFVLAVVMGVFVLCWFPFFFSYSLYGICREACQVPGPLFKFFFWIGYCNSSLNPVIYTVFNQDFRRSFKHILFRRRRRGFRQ
# [7] = inhibitors of Sendai virus-induced IRF3 signaling, primary screen, TLR/RLR signaling modifier project, cell-based, Sendai virus stimulus, luciferase, 10K MLSCN set (AID 602276;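 active = inhibition at or above 50% at 10 µM; inactive = inhibition below 50%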;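 note: firefly luciferase from ISG56 promoter only with Renilla not read in this screen; 0% = Sendai virus plus DMSO and 100% = medium plus DMSO without virus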); settings: HEK293 RL24 IRF3 luciferase reporter, at 10 µM, stronger effect = higher value
# [8] = inhibitors of poly I:C-induced TLR3 signaling, primary screen, cell-based, poly I:C stimulus, luciferase, 10K MLSCN set (AID 602277;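 active = inhibition of the reporter signal at or above 50%; inactive = inhibition below 50%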); settings: HEK293-TLR3 RL24 IRF3 luciferase reporter, at 10 µM, stronger effect = higher value
Structure (SMILES),cell count [1],inhibition [1],inhibition of aggregation [2],nuclei count [2] [%],inhibition [3],nuclei count [3] [%],fluorescence slope [4],NADPH fluorescence slope [5],slope [6],inhibition [7],inhibition [8]
CCOC(=O)N1CCC(NC(=O)C2CCCN(C(=O)c3cc4sccc4n3C)C2)CC1 (stereo not drawn),762,-5.8% (inactive),-4.7% (inactive),127,-71.5% (inactive),123,-0.556 (inactive),-4.1e-05 (inactive),0.00546 (inactive),2.87% (inactive),25.3% (inactive)
c1nc(NCC2(N3CCOCC3)CCCCC2)c2ccsc2n1,303,17.8% (inactive),-2.2% (inactive),93,20.6% (inactive),87.7,-0.612 (inactive),-1e-05 (inactive),0.00518 (inactive),-0.86% (inactive),23.1% (inactive)
N#Cc1nc(COc2ccccc2Cl)oc1N1CCCCCC1,577,1.1% (inactive),-17.4% (inactive),92.6,17.1% (inactive),102,-0.431 (inactive),-5e-05 (inactive),0.00512 (inactive),0.19% (inactive),0.00693% (inactive)
COc1ccc(C2C(C(C)=O)=C(O)C(=O)N2C)c(OC)c1 (stereo not drawn),464,3.8% (inactive),-2.5% (inactive),116,-48.3% (inactive),136,-0.461 (inactive),-1.6e-05 (inactive),0.00277 (inactive),5.02% (inactive),32% (inactive)
CN(C)c1cccc(C(=O)OCC(=O)NCc2ccco2)c1,806,-12.9% (inactive),5.8% (inactive),85.3,9.6% (inactive),97.5,-0.603 (inactive),3e-05 (inactive),0.0074 (inactive),10.8% (inactive),5.69% (inactive)
Nc1c(C(=O)NCc2ccco2)nnn1Cc1ccccc1,277,-13.1% (inactive),5.9% (inactive),94.8,-65.2% (inactive),115,-0.399 (inactive),-4.5e-05 (inactive),0.00354 (inactive),8.14% (inactive),3.26% (inactive)
O=C(NS(=O)(=O)c1ccc(NC(=O)C2CCCO2)cc1)c1ccccc1 (stereo not drawn),577,-6% (inactive),2.1% (inactive),110,-46.8% (inactive),125,-0.328 (inactive),-5.2e-05 (inactive),0.00463 (inactive),11.4% (inactive),17.7% (inactive)
CCOC(=O)c1c(N)nn(C(=O)C(C)C)c1-c1ccccc1,690,-2.1% (inactive),-5.4% (inactive),112,4.3% (inactive),109,-0.529 (inactive),-1.3e-05 (inactive),0.00581 (inactive),-23.8% (inactive),-5.01% (inactive)
Cc1cc(C(=O)Cn2cncn2)c(C)n1CCc1ccc(F)cc1,453,-2.5% (inactive),0.8% (inactive),91.7,-92.9% (inactive),98.5,-0.48 (inactive),-4e-05 (inactive),0.00641 (inactive),0.317% (inactive),16.3% (inactive)
CC(C)(C)c1ccc(OCC(=O)O)cc1,567,3.1% (inactive),11.7% (inactive),98,-36% (inactive),96.2,-0.599 (inactive),-3.9e-05 (inactive),0.00377 (inactive),7.32% (inactive),11.4% (inactive)
CCn1c(SCC(=O)N2CCN(c3ccc(Cl)cc3)CC2)nc2ccccc2c1=O,324,8.1% (inactive),19.7% (inactive),83.7,-184% (inactive),102,-0.545 (inactive),4e-05 (inactive),0.00578 (inactive),-8.17% (inactive),-12.7% (inactive)
N#Cc1cnn(Cc2ccc(Cl)cc2)c1N,628,4.5% (inactive),-3.8% (inactive),110,-28.9% (inactive),91.4,-0.466 (inactive),-5.6e-05 (inactive),0.00625 (inactive),7.9% (inactive),25.7% (inactive)
CCOc1ccc(CCN2C(=O)C3C4C=CC(C4)C3C2=O)cc1OCC (stereo not drawn),626,2.9% (inactive),-33.6% (inactive),134,-51.4% (inactive),112,-0.551 (inactive),-1.1e-05 (inactive),0.00791 (inactive),16.8% (inactive),36.6% (inactive)
O=C(NC(=O)c1ccc(Cl)cc1)Nc1cc(N2CCCCC2)ncn1,333,5.5% (inactive),11.3% (inactive),85.1,-70% (inactive),89.5,-0.48 (inactive),-4.9e-05 (inactive),0.00674 (inactive),13.2% (inactive),9.71% (inactive)
O=C1c2ccccc2C(Nc2ccc3c(c2)OCO3)N1Cc1ccc2c(c1)OCO2 (stereo not drawn),529,-8.5% (inactive),-8.3% (inactive),63.8,-0.3% (inactive),107,-0.398 (inactive),-2.6e-05 (inactive),0.00394 (inactive),-3.95% (inactive),27.2% (inactive)
Cc1cc(C)cc(NC(=O)c2nnn(Cc3cc(C)ccc3C)c2N)c1,598,8.7% (inactive),-15.9% (inactive),90.3,-5.5% (inactive),125,-0.564 (inactive),-3.4e-05 (inactive),0.00689 (inactive),44.9% (inactive),14.5% (inactive)
O=C(C1CCN(c2nnc(-n3cccc3)s2)CC1)N1CCN(Cc2ccc3c(c2)OCO3)CC1,707,-9.2% (inactive),-39.4% (inactive),115,-56.3% (inactive),113,-0.593 (inactive),-2e-05 (inactive),0.00596 (inactive),-2.25% (inactive),-31.5% (inactive)
CC(C)(C)c1ccc2c(c1)OCC(C(=O)O)O2 (stereo not drawn),448,2% (inactive),-7.2% (inactive),110,14.6% (inactive),90.7,-0.547 (inactive),5.5e-05 (inactive),0.00589 (inactive),-8.63% (inactive),4.32% (inactive)
COc1ccccc1NC(=O)C1(C)Cc2ccccc2C(=O)O1 (stereo not drawn),640,12.4% (inactive),-26.4% (inactive),119,46.9% (inactive),106,-0.584 (inactive),-3.4e-05 (inactive),0.00673 (inactive),-6.71% (inactive),-2.97% (inactive)
CCc1c(C(=O)Nc2ncn(Cc3cccc(C)c3)n2)csc1C,630,1.2% (inactive),2% (inactive),97.3,-66.7% (inactive),110,-0.343 (inactive),-4.3e-05 (inactive),0.00495 (inactive),7.43% (inactive),15.5% (inactive)
CCOC(=O)CCNC(=O)Nc1ccc2nc(C)n(Cc3ccccc3Cl)c(=O)c2c1,623,1.4% (inactive),-9.2% (inactive),89.5,-33.8% (inactive),104,-0.366 (inactive),1.6e-05 (inactive),0.00472 (inactive),1.46% (inactive),-9.46% (inactive)
O=C(NCCCn1ccnc1)c1csc2ccccc12,337,4.7% (inactive),-23.2% (inactive),99.4,-7.7% (inactive),113,-0.414 (inactive),-3.7e-05 (inactive),0.00227 (inactive),10.2% (inactive),27.4% (inactive)
COc1ccc(N(CC(=O)Nc2ccc3c(c2)OCCO3)S(=O)(=O)c2cccnc2)cc1,515,-3.3% (inactive),13.1% (inactive),117,-36.8% (inactive),122,-0.608 (inactive),-7e-05 (inactive),0.00783 (inactive),-5.76% (inactive),17.1% (inactive)
Cc1cc(C(=O)Nc2c(F)cc(F)cc2Br)no1,338,-3.2% (inactive),25.8% (inactive),94.4,-143% (inactive),103,-0.58 (inactive),1.4e-05 (inactive),0.0051 (inactive),3.46% (inactive),-12% (inactive)
COc1cc2c(cc1OC)C(c1ccccc1O)N(C1CC(=O)N(c3ccccc3)C1=O)CC2 (stereo not drawn),409,-0.5% (inactive),-10.4% (inactive),105,-27.1% (inactive),123,-0.411 (inactive),-8.8e-05 (inactive),0.00648 (inactive),15.9% (inactive),28.7% (inactive)
COc1ccc(S(=O)(=O)NCCOc2ccccc2)cc1OC,310,-3.3% (inactive),8.7% (inactive),95.3,-41.2% (inactive),96.1,-0.439 (inactive),-3.7e-05 (inactive),0.00599 (inactive),12.3% (inactive),22.2% (inactive)
CCn1c(CCNC(=O)c2cccs2)nnc1SCC(=O)c1ccc(OC)cc1,263,0.8% (inactive),-4.7% (inactive),99.7,-94.1% (inactive),115,-0.398 (inactive),2.4e-05 (inactive),0.00289 (inactive),-4.44% (inactive),-7.83% (inactive)
CCOC(=O)c1c(NC(=O)OC)sc2c1CCC2,496,-0.5% (inactive),9.3% (inactive),82.8,-35.7% (inactive),125,-0.535 (inactive),-1.5e-05 (inactive),0.00667 (inactive),7.95% (inactive),15.6% (inactive)
